Molecules are shown by their SMILES. Results filed as inconclusive are left out. Entries that show only a call come without a potency. Active and inactive are the calls of the source. The call rests on the fitted dose curve; in most records, active means well fitted inhibition curve with a large enough effect; inconclusive means small, poorly fitted or top-dose-only effect; inactive means flat fitted curve, though single readings scatter.
Potency means the concentration at half of the fitted maximal effect.

The nature of the assay: BET inhibitor-based combinations targeting novel dependencies in MECOM-rearranged (r) AML: AML-194 cell line (AID 2202237; further: nearly all actives have a fitted effect of over 40% in size). The settings on record: AML-194 (MECOM-r AML) viability, CellTiter-Glo, 48 h; series mostly up to 46 µM. The gist of the method: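 Readout: CellTiter-Glo luminescence. Exposure: 48 h, 11 concentrations, 500 cells/well. Metric: AUC and within-line Z-AUC after DMSO/empty-well normalization.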
(Cellular ATP, detected with luciferase, serves as a proxy for viable cell number.)
In the case of `CCCOc1ccc(C(=O)OCCN(CC)CC)cc1N`, the Potency result was “inactive”. `Oc1c(Cl)cc(Cl)c2cccnc12`: the Potency was 8.33 µM (active). Take `COc1cccc2c1CCCC2CCCN1CCN(C2CCCCC2)CC1` (centres undefined): the Potency result is “inactive”. `NC(N)=NC(N)=NCCc1ccccc1`: the Potency result was “inactive”. `CC(=O)O[C@H]1C[C@@H]2CC[C@@H]3[C@H](CC[C@@]4(C)[C@H]3C[C@H]([N+]3(C)CCCCC3)[C@@H]4OC(C)=O)[C@@]2(C)C[C@@H]1N1CCCCC1`: the Potency entry was “inactive”.

With `C[C@@H](CN1CC(=O)NC(=O)C1)N1CC(=O)NC(=O)C1`, the Potency was 16.6 µM (active). On to `O=c1ccn([C@@H]2O[C@H](CO)[C@H](O)[C@@H]2F)c(=O)[nH]1`, for which the Potency entry is “inactive”.

With `COc1ccc(Cn2ccc3ccc(C(=O)NO)cc32)cc1`, the Potency was 18.6 µM (active). As to `OC[C@@H](O)[C@@H](O)[C@H](O)[C@@H](O)CO`, the Potency entry is “inactive”. Take `CC1(C)CCC2=C(O1)c1ccccc1C(=O)C2=O`: the Potency was 26.3 µM (active). The result for `CC(C)(Sc1cc(C(C)(C)C)c(O)c(C(C)(C)C)c1)Sc1cc(C(C)(C)C)c(O)c(C(C)(C)C)c1` reads 13.2 µM (active); that for `CN(C)CCc1c[nH]c2ccc(CS(=O)(=O)N3CCCC3)cc12`, “inactive”.

As to `Cc1coc2c1C(=O)C(=O)c1c-2ccc2c1CCCC2(C)C`, the Potency entry is “inactive”. The result for `CC(Cc1ccc(O)c(O)c1)(NN)C(=O)O` (centres undefined) reads “inactive”. As to `O=C(/C=C\n1cnc(-c2cc(C(F)(F)F)cc(C(F)(F)F)c2)n1)NNc1cnccn1`, the Potency was 0.372 µM (active). Turning to `Nc1nc(Cl)nc2c1ncn2[C@H]1C[C@H](O)[C@@H](CO)O1`, the Potency is 0.0742 µM (active).

As for `CCOC(=O)c1c(C)n(C)c2ccc(O)cc12`, the Potency entry is “inactive”. As for `N[C@@H](CC(=O)N1CCn2c(nnc2C(F)(F)F)C1)Cc1cc(F)c(F)cc1F`, the Potency entry was “inactive”.

On to `COC(c1ccccc1)(c1ccccc1)[C@H](Oc1nc(C)cc(C)n1)C(=O)O`, for which the Potency result was “inactive”. Consider `c1ccc2c(-c3cnn4cc(-c5ccc(N6CCNCC6)cc5)cnc34)ccnc2c1`, for which the Potency was 2.63 µM (active). For the molecule `CCn1cc(C(=O)O)c(=O)c2cc(F)c(N3CCN(C)CC3)cc21`, the Potency result is “inactive”. Take `CCCCC(CC)COC(=O)C(C#N)=C(c1ccccc1)c1ccccc1` (centres undefined): the Potency result was “inactive”. The result for `CCN(CC)CCCCNc1ncc2cc(-c3cc(OC)cc(OC)c3)c(NC(=O)NC(C)(C)C)nc2n1` reads 16.6 µM (active). As for `COc1cc(C(=O)NC2CCN(C)CC2)ccc1Nc1ncc2c(n1)N(C1CCCC1)CCC(=O)N2C(C)C`, the Potency is 23.5 µM (active).

For the origin of these results see PubChem BioAssay (NCATS).
